# Experimental data published in the supplement of paper PMC9801561.
# ± gives the standard deviation of the averaged measurements.
# What was measured:
# [1] = system: Escherichia coli Nissle 1917; experiment: area under OmniLog respiration curve over 48 h (OmniLog units x h); higher = more growth / nutrient utilisation; extreme values may be limits of the assay; settings: incubation: 48 h, 37 °C
# [2] = system: Escherichia coli Nissle 1917; experiment: DuctApe activity index of respiration/growth curve (0 no growth to 9 maximum) (index 0-9); higher = more growth / nutrient utilisation, active = 3 or more; extreme values may be limits of the assay; settings: incubation: 48 h, 37 °C
# [3] = nutrient role: C-Source, amino acid
# [4] = nutrient role: sole nitrogen source (pyruvate carbon)
# [5] = nutrient role: C-Source, carbohydrate
# [6] = nutrient role: sole phosphorus source (pyruvate carbon)
# [7] = nutrient role: C-Source, carboxylic acid
# [8] = nutrient role: sole sulfur source (pyruvate carbon)
# 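For DuctApe activity index of respiration/growth curve (0 no growth to 9 maximum) in this document: biolog PM4 phosphorus and sulfur plates, tetrazolium violet dye reduction read in the OmniLog every 15 min, kinetic curves scored by DuctApe, each plate run in triplicate.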
compound,measurement,setting,value
NCC(=O)N[C@@H](CCC(=O)O)C(=O)O,area under OmniLog respiration curve,[1]; [3],7660 ± 620
same,area under OmniLog respiration curve,[1]; [4],7640 ± 1700
same,DuctApe activity index,[2]; [3],7.67 (active)
same,DuctApe activity index,[2]; [4],8 (active)
N[C@@H](Cc1c[nH]cn1)C(=O)O [L-Histidine],area under OmniLog respiration curve,[1]; [3],4.72
same,area under OmniLog respiration curve,[1]; [4],4.72
same,DuctApe activity index,[2]; [3],0 (inactive)
same,DuctApe activity index,[2]; [4],0 (inactive)
C[C@@H](O)[C@H](N)C(=O)O [L-Threonine],area under OmniLog respiration curve,[1]; [3],7940 ± 380
same,area under OmniLog respiration curve,[1]; [4],3190 ± 1200
same,DuctApe activity index,[2]; [3],8 (active)
same,DuctApe activity index,[2]; [4],5 (active)
N[C@H]1C(O)O[C@H](CO)[C@@H](O)[C@@H]1O (stereo partly drawn) [D-Glucosamine],area under OmniLog respiration curve,[1]; [5],8060 ± 400
same,area under OmniLog respiration curve,[1]; [4],2180 ± 1100
same,DuctApe activity index,[2]; [5],8 (active)
same,DuctApe activity index,[2]; [4],3.33 (active)
NC(=O)C[C@H](N)C(=O)O [L-Asparagine],area under OmniLog respiration curve,[1]; [3],8660 ± 760
same,area under OmniLog respiration curve,[1]; [4],8770 ± 1400
same,DuctApe activity index,[2]; [3],8.67 (active)
same,DuctApe activity index,[2]; [4],8.67 (active)
NCCC[C@H](N)C(=O)O [L-Ornithine],area under OmniLog respiration curve,[1]; [3],34.5 ± 27
same,area under OmniLog respiration curve,[1]; [4],2670 ± 1300
same,DuctApe activity index,[2]; [3],0 (inactive)
same,DuctApe activity index,[2]; [4],4 (active)
NC(=O)CC[C@H](N)C(=O)O [L-Glutamine],area under OmniLog respiration curve,[1]; [3],8360 ± 610
same,area under OmniLog respiration curve,[1]; [4],8560 ± 1200
same,DuctApe activity index,[2]; [3],8.33 (active)
same,DuctApe activity index,[2]; [4],8.33 (active)
O=P(O)(O)OC[C@H](O)CO (racemic) [DL-a-Glycerol Phosphate],area under OmniLog respiration curve,[1]; [5],7910 ± 780
same,area under OmniLog respiration curve,[1]; [6],9010 ± 860
same,DuctApe activity index,[2]; [5],7.67 (active)
same,DuctApe activity index,[2]; [6],8.67 (active)
CC(N)=O [Acetamide],area under OmniLog respiration curve,"[1]; nutrient role: C-Source, amide",9.31 ± 7.2
same,area under OmniLog respiration curve,[1]; [4],26.4 ± 38
same,DuctApe activity index,"[2]; nutrient role: C-Source, amide",0 (inactive)
same,DuctApe activity index,[2]; [4],0 (inactive)
O=C[C@H](O)[C@@H](O)[C@H](O)[C@H](O)COP(=O)(O)O [D-Glucose-6-Phosphate],area under OmniLog respiration curve,[1]; [5],10100 ± 940
same,area under OmniLog respiration curve,[1]; [6],8680 ± 490
same,DuctApe activity index,[2]; [5],9 (active)
same,DuctApe activity index,[2]; [6],8.67 (active)
CC(=O)N[C@@H]1[C@@H](O)[C@H](O)[C@@H](CO)O[C@@H]1O [N-Acetyl-D-Glucosamine],area under OmniLog respiration curve,[1]; [5],7820 ± 520
same,area under OmniLog respiration curve,[1]; [4],1070 ± 1100
same,DuctApe activity index,[2]; [5],8 (active)
same,DuctApe activity index,[2]; [4],2.33 (inactive)
C[C@H](N)C(=O)O [L-Alanine],area under OmniLog respiration curve,[1]; [3],8160 ± 580
same,area under OmniLog respiration curve,[1]; [4],7330 ± 1200
same,DuctApe activity index,[2]; [3],8 (active)
same,DuctApe activity index,[2]; [4],8 (active)
O=c1ccn([C@@H]2O[C@H](CO)[C@@H](O)[C@H]2O)c(=O)[nH]1 [Uridine],area under OmniLog respiration curve,[1]; [5],9200 ± 570
same,area under OmniLog respiration curve,[1]; [4],8.86 ± 7.2
same,DuctApe activity index,[2]; [5],8.67 (active)
same,DuctApe activity index,[2]; [4],0 (inactive)
Nc1ncnc2c1ncn2[C@@H]1O[C@H](CO)[C@@H](O)[C@H]1O [Adenosine],area under OmniLog respiration curve,[1]; [5],9110 ± 480
same,area under OmniLog respiration curve,[1]; [4],6810 ± 990
same,DuctApe activity index,[2]; [5],8.67 (active)
same,DuctApe activity index,[2]; [4],7.33 (active)
O=P(O)(O)O[C@H]1O[C@H](CO)[C@@H](O)[C@H](O)[C@H]1O [D-Glucose-1-Phosphate],area under OmniLog respiration curve,[1]; [5],8850 ± 750
same,area under OmniLog respiration curve,[1]; [6],8060 ± 560
same,DuctApe activity index,[2]; [5],8.67 (active)
same,DuctApe activity index,[2]; [6],8.33 (active)
N[C@@H](CCC(=O)O)C(=O)O [L-Glutamic acid],area under OmniLog respiration curve,[1]; [3],7390 ± 830
same,area under OmniLog respiration curve,[1]; [4],7860 ± 1300
same,DuctApe activity index,[2]; [3],7.67 (active)
same,DuctApe activity index,[2]; [4],8 (active)
CC(C)[C@H](N)C(=O)O [L-Valine],area under OmniLog respiration curve,[1]; [3],5.38 ± 1.1
same,area under OmniLog respiration curve,[1]; [4],2650 ± 990
same,DuctApe activity index,[2]; [3],0 (inactive)
same,DuctApe activity index,[2]; [4],4 (active)
N=C(N)NCCC[C@H](N)C(=O)O [L-Arginine],area under OmniLog respiration curve,[1]; [3],4.72
same,area under OmniLog respiration curve,[1]; [4],7500 ± 1400
same,DuctApe activity index,[2]; [3],0 (inactive)
same,DuctApe activity index,[2]; [4],8 (active)
O=C(O)[C@@H]1CCCN1 [L-Proline],area under OmniLog respiration curve,[1]; [3],8520 ± 530
same,area under OmniLog respiration curve,[1]; [4],4840 ± 1100
same,DuctApe activity index,[2]; [3],8.67 (active)
same,DuctApe activity index,[2]; [4],6 (active)
CC(C)C[C@H](N)C(=O)O [L-Leucine],area under OmniLog respiration curve,[1]; [3],15.5 ± 9.5
same,area under OmniLog respiration curve,[1]; [4],804 ± 870
same,DuctApe activity index,[2]; [3],0 (inactive)
same,DuctApe activity index,[2]; [4],1.33 (inactive)
NC(=O)[C@H]1O[C@@H](O)[C@H](O)[C@@H](O)[C@@H]1O [Glucuronamide],area under OmniLog respiration curve,"[1]; nutrient role: C-Source, amide",33.5 ± 50
same,area under OmniLog respiration curve,[1]; [4],2520 ± 1200
same,DuctApe activity index,"[2]; nutrient role: C-Source, amide",0.333 (inactive)
same,DuctApe activity index,[2]; [4],4.33 (active)
NCCCC(=O)O [g-Amino-N-Butyric acid],area under OmniLog respiration curve,[1]; [7],4.72
same,area under OmniLog respiration curve,[1]; [4],2000 ± 1100
same,DuctApe activity index,[2]; [7],0 (inactive)
same,DuctApe activity index,[2]; [4],4 (active)
CC(=O)N[C@@H](CCC(=O)O)C(=O)O [N-Acetyl-L-Glutamic acid],area under OmniLog respiration curve,[1]; [3],4.72
same,area under OmniLog respiration curve,[1]; [4],4.72
same,DuctApe activity index,[2]; [3],0 (inactive)
same,DuctApe activity index,[2]; [4],0 (inactive)
N[C@@H](CC(=O)O)C(=O)O [L-Aspartic acid],area under OmniLog respiration curve,[1]; [3],8900 ± 710
same,area under OmniLog respiration curve,[1]; [4],8720 ± 1400
same,DuctApe activity index,[2]; [3],8.67 (active)
same,DuctApe activity index,[2]; [4],8.33 (active)
NCCCCN [Putrescine],area under OmniLog respiration curve,"[1]; nutrient role: C-Source, amine",13.7 ± 8.1
same,area under OmniLog respiration curve,[1]; [4],31.6 ± 46
same,DuctApe activity index,"[2]; nutrient role: C-Source, amine",0 (inactive)
same,DuctApe activity index,[2]; [4],0 (inactive)
N[C@H](CO)C(=O)O [D-Serine],area under OmniLog respiration curve,[1]; [3],9490 ± 1100
same,area under OmniLog respiration curve,[1]; [4],7130 ± 1200
same,DuctApe activity index,[2]; [3],8.67 (active)
same,DuctApe activity index,[2]; [4],7.67 (active)
CSCC[C@H](N)C(=O)O [L-Methionine],area under OmniLog respiration curve,[1]; [3],33.3 ± 28
same,area under OmniLog respiration curve,[1]; [4],4200 ± 940
same,area under OmniLog respiration curve,[1]; [8],6300 ± 150
same,DuctApe activity index,[2]; [3],0 (inactive)
same,DuctApe activity index,[2]; [4],6 (active)
same,DuctApe activity index,[2]; [8],7 (active)
N[C@@H](Cc1ccccc1)C(=O)O [L-Phenylalanine],area under OmniLog respiration curve,[1]; [3],8.61 ± 5.9
same,area under OmniLog respiration curve,[1]; [4],4290 ± 1100
same,DuctApe activity index,[2]; [3],0 (inactive)
same,DuctApe activity index,[2]; [4],6 (active)
